Only some compounds are listed: those with a hit (about 0.37% of all), similar ones and a draw of the others.
TRPV1 ag: HTS Assay for Compounds that Act as Agonists of the Vanilloid Receptor 1 | TRPV1-expressing cells, Fluo-8 calcium influx, agonist mode | activation, % at 8.33 µM | actives 0.19% (n = 320,000) | Transient receptor potential cation channel subfamily V member 1 (Homo sapiens), Q8NER1; in the data active means activation above about 80%; inconclusive means between about 30% and that limit
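TRPV1-expressing cells were cultured overnight at 35.5C and loaded with Fluo-8 calcium dye for 40 to 90 min at room temperature. After a 10 s baseline, compound was added and calcium influx was read kinetically for 3 min (ex 480/em 520 nm).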
AT treatment: qHTS Assay for Identifying a Potential Treatment of Ataxia-Telangiectasia; actives 0.19% (n = 320,000); Potency, µM (highest dose often 57.5 µM), usual class: activators; F2112 A-T fibroblasts, KAP-1 phosphorylation AlphaLISA; neocarzinostatin DNA damage 30 min before lysis; further: nearly all actives have a fitted effect of over 45% in size
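ATM-like activity read as KAP-1 phosphorylation via AlphaLISA donor/acceptor antibody pairs after lysis and 6 hr at 25C. Cells were ATM-null patient fibroblasts (F2112, hTERT), dosed 60 min, then exposed to the DSB inducer NCS for 30 min.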
S-ASM inh: Inhibitors of Secretory Acid Sphingomyelinase (S-ASM): qHTS | Sphingomyelin phosphodiesterase (Homo sapiens), P17405 | placental ASM, HMU-PC fluorogenic substrate, 60 min | Potency, µM (top dose mostly 57.5 µM), hits mostly inhibitors | actives 0.006% (n = 340,000) | AID 504937, 2011
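Fluorescence read-out (Ex 386 nm, Em 447 nm) after stopping the reaction at pH 10. Enzyme: ASM from human placenta; substrate HMU-PC0, 9 uM final; 60 min, 37 °C. Compound preincubation 10 min, ambient temperature.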
PTAP TSG101 blk: qHTS Assay for Iinhibitors of HIV-1 Budding by Blocking the Interaction of PTAP/TSG101; Fluorescence polarization, FITC-PTAP peptide / Tsg101 binding; Potency, µM (doses to about 115 µM), hits mostly inhibitors; 340,000 tested, under 10 active; Tumor susceptibility gene 101 protein (Homo sapiens), Q99816; active means well fitted inhibition curve with a large enough effect in the main read-out, with a control signal flat, not every such curve was filed as active; inconclusive means small, poorly fitted or top-dose-only effect, or effect the other way, or a change in a side signal; inactive means no such curve, though single readings can be large or run the other way
Target sequence (Q99816 whole entry, looked up): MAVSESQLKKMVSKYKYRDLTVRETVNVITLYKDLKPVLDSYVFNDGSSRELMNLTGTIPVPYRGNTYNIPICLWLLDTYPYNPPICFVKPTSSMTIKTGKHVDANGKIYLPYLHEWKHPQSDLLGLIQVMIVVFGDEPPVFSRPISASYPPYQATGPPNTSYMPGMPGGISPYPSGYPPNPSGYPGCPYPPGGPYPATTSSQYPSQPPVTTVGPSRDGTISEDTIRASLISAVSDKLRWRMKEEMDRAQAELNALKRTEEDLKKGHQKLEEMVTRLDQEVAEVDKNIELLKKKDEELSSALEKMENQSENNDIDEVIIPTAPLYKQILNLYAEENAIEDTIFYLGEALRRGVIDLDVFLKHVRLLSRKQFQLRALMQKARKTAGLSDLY
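Steps: Tsg101 binding domain dispensed (10 uM final), compounds pinned in DMSO, FITC-labeled PTAP-motif peptide added (50 nM final); after 20 min binding at room temperature, polarization measured.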
TRPV1 potentiator: HTS Assay for Compounds that Act as Potentiators of the Vanilloid Receptor 1 | Transient receptor potential cation channel subfamily V member 1 (Homo sapiens), Q8NER1 | TRPV1-expressing cells, Fluo-8 calcium influx, capsaicin EC20 potentiation | potentiation, % at 8.33 µM | actives 0.02% (n = 320,000) | AID 540277, 2011; in the data active means potentiation above about 80%; inconclusive means between about 30% and that limit
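Cells expressing TRPV1 were dye-loaded with Fluo-8 and read kinetically: 10 s baseline, 3 min after compound (agonist portion), then 2 min after EC20 capsaicin (allosteric enhancer portion). Calcium-bound dye fluorescence at 480/520 nm.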
Of the large screens only hits and unclear results are named; the others gave an inactive call. Unless noted, the call rests on the fitted dose curve; in most records, active means well fitted curve in the direction sought with a large enough effect; inconclusive means small, poorly fitted or top-dose-only effect, or another doubt; inactive means no such curve, though single readings can be large; an effect the other way counts as inactive or inconclusive.

O=C(Nc1nc(-c2ccccc2)cs1)c1ccc(Br)o1	TRPV1 ag 88
Cc1nnc(SCC(=O)Nc2nc(-c3ccccc3)cs2)n1N	TRPV1 potentiator inconclusive
CCN(CC)c1ccc(NC(=O)c2ccc3c(c2)OCO3)c(C)c1	TRPV1 ag 82
COc1ccc(CNC(=S)NCc2ccc(F)cc2)cc1OC	TRPV1 ag inconclusive
COc1cc(S(=O)(=O)NC(Cc2c[nH]c3ccccc23)C(=O)O)ccc1NC(C)=O (stereo not drawn)	none
C=CCSc1nc2ccccc2n1C(=O)/C=C/c1ccc(OC)c(OC)c1	AT treatment 32µM
CC(=O)N(/N=C/c1ccc([N+](=O)[O-])o1)c1nc2ccccc2c(=O)n1-c1ccccc1	AT treatment 13µM
NNC(=O)c1cccc(S(=O)(=O)Nc2cc(Cl)ccc2Cl)c1	AT treatment 28µM
O=C(CN1CCOCC1)Nc1nc(-c2ccccc2)cs1	TRPV1 ag 85
CC(C)c1ccc(NC(=O)C(c2ccccc2)N2CC(=O)Nc3ccccc32)cc1 (stereo not drawn)	AT treatment 35µM
Oc1ccccc1N=Cc1c(O)ccc2ccccc12	TRPV1 ag 97, AT treatment inconclusive, PTAP TSG101 blk inconclusive
COc1ccc(C)cc1N(C(=O)c1snc(C(N)=O)c1N)C(C(=O)NC1CCCC1)c1ccc(F)cc1 (stereo not drawn)	TRPV1 ag 99
COC(=O)[C@@H]1C[C@@]2(O)[C@@H](O)[C@@H](O)[C@@H](O)C[C@H]2N1Cc1ccc(Cl)cc1	AT treatment 40µM, TRPV1 potentiator inconclusive
CC(C)(C)c1cc(C(=O)NNC(=O)c2ccc(Cl)cc2)no1	TRPV1 ag 82
COC(=O)c1c(NC(=O)CCCOc2ccc(C)cc2)sc2c1C(C(=O)OC)CC2 (stereo not drawn)	none (no result: AT treatment, S-ASM inh, PTAP TSG101 blk)
Cc1ccc2nc(NC(=O)CSc3[nH]c(=O)ncc3C)sc2c1	none (no result: AT treatment, S-ASM inh, PTAP TSG101 blk)
Cc1nc2c(c(C)nn2-c2ccccc2)c(C)c1CCC(=O)NCCCOC(C)C	none
CN(Nc1cccc(Cl)c1)c1cccc(Cl)c1	none (no result: TRPV1 ag, AT treatment, TRPV1 potentiator)
CC(C)CN(CC(C)C)S(=O)(=O)N1CCC(C(=O)NC2CCCCCCC2)CC1	TRPV1 ag 84
COc1cc(/C=N/NC(=O)CCc2ccccc2)ccc1O	none
COC(=O)c1ccc(CNC(=O)COC(=O)CCC2CCCC2)cc1	TRPV1 ag 84
CCOC(=O)c1c(-c2ccccc2)oc2ccc(OCC)cc12	none
CC1CCCCC1NC(=O)c1cc2c(=O)n3ccccc3nc2n1C (stereo not drawn)	AT treatment inconclusive
Cc1c(Cl)cccc1NC(=S)N1CCCN(Cc2ccc(F)cc2)C1	none
CC(C)(C)c1ccc(C(=O)Nc2ccc(Cl)cc2)cc1	TRPV1 ag 80 (no result: S-ASM inh)
CCCCCCC(=O)Nc1ccc(C(=O)N/N=C/c2cccnc2)cc1	TRPV1 ag 86
COc1ccccc1NS(=O)(=O)c1cccc(C(=O)NN)c1	none
CCC(=O)N(C)CCc1cc2c(c(OC)c1/C=N/NC(=O)[C@H]1C[C@@H]1c1ccccc1)OCO2	none
CN1C(=CC=C2C=C(I)C(=O)C(I)=C2)C(C)(C)c2ccccc21	PTAP TSG101 blk inconclusive
C1=C(CCNc2ncnc3c2[nH]c2ccccc23)CCCC1	TRPV1 ag 80
Cc1ccc(N2CC(C(=O)O)CC2=O)cc1 (stereo not drawn)	none
O=C(COc1ccccc1[N+](=O)[O-])N(C1CCCCC1)C1CCS(=O)(=O)C1 (stereo not drawn)	none
CC(C)[C@H](NC(=O)N1CC(=O)Nc2ccccc21)C(=O)N[C@H](C(=O)O)c1ccccc1	none
Cc1ccc(NC(=O)c2cc3ccccc3oc2=N)cc1	AT treatment inconclusive
O=C(O)c1ccnc2c(O)cccc12	none (no result: TRPV1 ag, S-ASM inh, PTAP TSG101 blk, TRPV1 potentiator)
COC(=O)Cc1ccc(NC(=O)c2ccccc2Cl)cc1	none
CC(=O)NNC(=O)CN1C(=O)/C(=C/c2ccccc2)SC1=S	AT treatment 3.2µM
Cc1ccc2nc(NC(=O)c3ccc4c(c3)OCO4)sc2c1	TRPV1 ag 82
CCCc1ccc(Oc2cc(C)nc(N3CCOCC3)n2)cc1	AT treatment 25µM
CS(=O)(=O)NNC(=O)c1sccc1OCc1ncc(C(F)(F)F)cc1Cl	none
COC(=O)c1ccc(CN2[C@H](C(=O)OC)C[C@@]3(O)[C@H](O)[C@H](O)[C@H](O)C[C@@H]23)cc1	TRPV1 potentiator inconclusive
CC(Cl)OC(=O)Nc1cccc2cccnc12 (stereo not drawn)	none (no result: AT treatment, S-ASM inh, PTAP TSG101 blk)
O=C(O)c1ccc2nc(-c3cc4cccc(O)c4oc3=O)[nH]c2c1	none (no result: S-ASM inh, PTAP TSG101 blk)
CCc1cccc(NC(=O)CSc2ncccc2C(=O)Oc2ccccc2Cl)c1	TRPV1 potentiator inconclusive (no result: AT treatment, S-ASM inh, PTAP TSG101 blk)
O=C(O)c1ccc(CSc2nc3ccccc3c(=O)n2-c2ccccc2)cc1	none
CCc1ccc(C(=O)c2cn(CC(=O)Nc3cccc(OC)c3)c3ccc(OC)cc3c2=O)cc1	none (no result: S-ASM inh, PTAP TSG101 blk)
NS(=O)(=O)c1ccc(CCN=C(NS(=O)(=O)c2cccs2)c2ccccc2)cc1	none
COc1cccc(/C=C2\SC(N3CCC(C)CC3)=NC2=O)c1OC	TRPV1 ag 93
O=C(NCCSc1ccccc1)c1ccccc1F	none (no result: TRPV1 ag, AT treatment, TRPV1 potentiator)
Cc1ccc(CNC(=O)CCc2c(C)nc3c(c(C)nn3-c3ccc(C)cc3)c2C)cc1	TRPV1 ag inconclusive
CCOc1cccc(/C=C/c2ccc3cccc(O)c3n2)c1OC	AT treatment 7.9µM
C(=C1/CCCC2=C1Nc1ncnn1C2c1ccccc1)/c1ccccc1 (stereo not drawn)	AT treatment 40µM (no result: TRPV1 ag, S-ASM inh, PTAP TSG101 blk, TRPV1 potentiator)
Cc1cc(C)n(-c2ccc(S(=O)(=O)N3CCOCC3)cc2[N+](=O)[O-])n1	AT treatment 40µM
COc1ccc(-c2nc3cnccn3c2NCc2ccccc2)cc1SC1CCCCC1	TRPV1 ag inconclusive, AT treatment inconclusive
C=CC(=O)Nc1cccc(CN2C(=O)N(c3cc(OC)cc(OC)c3)Cc3cnc(NCCCCN(CC)CC)nc32)c1	none (no result: TRPV1 ag, AT treatment, TRPV1 potentiator)
Cc1cc(Oc2ccc(C(C)(C)C)cc2)nc(N2CCOCC2)n1	none (no result: AT treatment)
O=C(C1=C[C@@H](C2CCCCC2)C[C@@H](OCc2ccc(CO)cc2)O1)N1CCN(Cc2ccc3c(c2)OCO3)CC1	TRPV1 ag inconclusive
O=c1c(C(c2ccc(Cl)cc2)c2c(O)nc3n(c2=O)CCCS3)c(O)nc2n1CCCS2	AT treatment 32µM
Cc1cc2nn(-c3ccc(Cl)cc3)nc2cc1N	AT treatment 22µM
O=C(Nc1ccccc1F)c1ccc(O)c2ncccc12	none (no result: TRPV1 ag, S-ASM inh, PTAP TSG101 blk, TRPV1 potentiator)
O=C1C=C(Nc2ccccc2)c2ccccc2C1=O	AT treatment 35µM

Assay outcomes: PubChem BioAssay, National Center for Advancing Translational Sciences (NCATS)
